Reference: PubChem BioAssay (NCATS)
Results filed as inconclusive are left out. Values without a mark were called inactive. Calls come from the whole dose curve; as a rule, active = well fitted curve in the direction sought with a large enough effect in the signal ratio; inconclusive = small, poorly fitted or top-dose-only effect, or effect the other way, or a change in a side signal; inactive = no such curve, though single readings can be large or run the other way; the % refers to the signal ratio.

Assay: Validation of Assay for Modulators of Lamin A Splicing (AID 1459);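 note: cells exposed to compound for two days before reading; 0% is about no effect; ratio rise marks activators and ratio drop marks inhibitors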
Details: Lamin A splicing dual RFP/GFP fluorescence reporter; series mostly up to 9.22 µM; ratio change, both ways: at the top concentration
In short: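 Splicing correction read as GFP (500-530 nm) over DsRed2 (575-640 nm) object intensity after 48 h compound exposure of reporter HeLa S3 clones (600 cells/well, 2% FBS medium); ancitabine and cycloheximide titrations, 0.5% DMSO as vehicle.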

Structure (SMILES)	ratio change, both ways [%]
CCc1c(C)[nH]c2c1C(=O)C(CN1CCOCC1)CC2 (stereo unspecified)	-10.6
Cc1ccc(S(=O)(=O)NC(=O)NN2CCCCCC2)cc1	-2.14
C#CCN(C)CCCOc1ccc(Cl)cc1Cl	-5.92
N[C@@H](COP(=O)(O)O)C(=O)O	-13.9
COC(=O)[C@@H](N)Cc1ccc(O)c(O)c1	0.279
COc1cc2c(cc1OC)-c1cc(=Nc3c(C)cc(C)cc3C)n(C)c(=O)n1CC2	-11.4
